# Bioassay records as filed in PubChem.
# TDP1 cell CPT = qHTS for Inhibitors of human tyrosyl-DNA phosphodiesterase 1 (TDP1): qHTS in cells in presence of CPT. actives 12% (n = 420,000). chicken DT40 Tdp1-/-;hTDP1 cells + 20 nM CPT, ATP luminescence, 48 h. Potency, µM (series often up to 46.2 µM), usual class: inhibitors; also: nearly all actives have a fitted effect of over 55% in size
#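 Cell growth measured by CellTiter-Glo luminescence after a minimum 48 h, 37 C compound exposure with 20 nM CPT in Tdp1-knockout DT40 cells stably expressing hTDP1, seeded 400/well; qHTS titration format.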
# IL1B secr inh = qHTS for Inhibitors of Inflammasome Signaling: IL-1-beta AlphaLISA Primary Screen | THP-1 LPS/ATP IL-1B secretion, AlphaLISA, 16 h; hits give low values | activity change, % at 57.5 µM | actives 4.7% (n = 360,000); in the data active = activity change below about -50%; inconclusive = mostly about -30% to -49%
#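 THP-1 cells pretreated 1 hr with compounds (up to 57.5 uM final), then stimulated with LPS (250 ng/mL final) plus ATP (1.25 mM final); secreted IL-1B measured by AlphaLISA after 16 hr, decreased signal indicating inhibition.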
# HT1080-NT tox = qHTS for induction of synthetic lethality in tumor cells producing 2HG: qHTS for the HT-1080-NT fibrosarcoma cell line; AID 686970, 2013; Potency, µM (titrated, usually from 46.1 µM), hits mostly cytotoxic; HT-1080-NT fibrosarcoma viability, CellTiter-Glo ATP luminescence, 48 h; actives 1.6% (n = 360,000);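 also: NT is the 2HG producing partner of a matched IDH1 knockdown line; nearly all actives have a fitted effect of over 55% in size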
#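 Viability of the 2HG-overproducing fibrosarcoma line after 48 hours of compound exposure at 37 degrees C was determined by luminescence with CellTiter-Glo, and concentration-effect curves were then fitted and categorized.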
# 12-LOX inh = Primary qHTS assay for inhibitors of human arachidonate 12S-lipoxygenase (ALOX12): Round 2; Polyunsaturated fatty acid lipoxygenase ALOX12 (Homo sapiens), P18054; purified 12hLO, xylenol orange hydroperoxide absorbance; Potency, µM (titrated, usually from 108 µM), actives largely listed as inhibitors; actives 1.1% (n = 580,000)
# Target sequence (P18054 whole entry, looked up): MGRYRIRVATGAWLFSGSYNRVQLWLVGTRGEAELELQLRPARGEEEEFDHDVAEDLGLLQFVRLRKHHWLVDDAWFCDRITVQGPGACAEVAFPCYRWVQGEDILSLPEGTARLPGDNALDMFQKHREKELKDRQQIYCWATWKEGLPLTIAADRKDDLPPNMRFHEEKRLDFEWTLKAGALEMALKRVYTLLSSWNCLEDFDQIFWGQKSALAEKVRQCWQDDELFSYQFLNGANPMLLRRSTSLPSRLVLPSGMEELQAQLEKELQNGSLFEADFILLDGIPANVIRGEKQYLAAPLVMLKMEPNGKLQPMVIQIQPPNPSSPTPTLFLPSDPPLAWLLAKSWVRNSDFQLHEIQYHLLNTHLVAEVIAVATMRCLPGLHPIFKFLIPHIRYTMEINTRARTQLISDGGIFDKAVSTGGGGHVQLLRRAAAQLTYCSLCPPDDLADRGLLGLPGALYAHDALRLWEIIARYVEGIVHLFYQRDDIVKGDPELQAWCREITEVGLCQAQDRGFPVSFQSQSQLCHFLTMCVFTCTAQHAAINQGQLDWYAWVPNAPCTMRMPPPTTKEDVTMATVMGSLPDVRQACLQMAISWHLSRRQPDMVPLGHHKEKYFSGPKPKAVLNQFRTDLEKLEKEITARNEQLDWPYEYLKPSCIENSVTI
#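 Purified human 12hLO at 150 nM in 25 mM Hepes, 0.01% Triton X-100, pH 7.0, preincubated 15 min at room temperature with compound. Reaction started with 40 uM arachidonic acid, 30 min at room temperature. Hydroperoxide measured by Fe-xylenol orange, 573/405 nm absorbance ratio.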
# HT1080 IDH1KD tx = qHTS for induction of synthetic lethality in tumor cells producing 2HG: qHTS for the HT-1080-IDH1KD cell line | Potency, µM (series often up to 46.1 µM), hits mostly cytotoxic | actives 2% (n = 360,000) | HT-1080 IDH1 knockdown viability, ATP luminescence, 48 h
#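 Cytotoxicity counter-line: IDH1KD HT-1080, 48 h, CellTiter-Glo. Curves classed by r2, magnitude and activity.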
# TDP1 cell noCPT = qHTS for Inhibitors of human tyrosyl-DNA phosphodiesterase 1 (TDP1): qHTS in cells in absence of CPT | DT40 Tdp1-/- hTDP1 cells, no CPT, ATP luminescence, 48 h | Potency, µM (doses to about 46.2 µM), actives largely listed as inhibitors | actives 15% (n = 420,000) | AID 686978, 2013; also: nearly all actives have a fitted effect of over 55% in size
#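 Chicken DT40 Tdp1-/- cells stably complemented with human TDP1 were seeded at 400 cells/well with DMSO in place of 20 nM camptothecin. After compound pinning, cells grew at least 48 hr at 37 °C; viability read by CellTiter-Glo luminescence.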
# A number is an active result; 0 = inactive; ? = inconclusive; - = no result shown; ! = not confirmed by another sample; [ ] = another dose, or the depositor's remark. This excerpt belongs to a sample that is enriched for hits. Unless noted, calls follow the shape of the dose curve; as a rule, active = well fitted curve in the direction sought with a large enough effect; inconclusive = small, poorly fitted or top-dose-only effect, or another doubt; inactive = no such curve, though single readings can be large; an effect the other way counts as inactive or inconclusive.
SMILES,TDP1 cell CPT,IL1B secr inh,HT1080-NT tox,12-LOX inh,HT1080 IDH1KD tx,TDP1 cell noCPT
Cc1nc2ccc(N)cc2c(=O)n1Cc1ccc(Cl)cc1,0,0,0,?,0,0
OC[C@@H]1CN(Cc2ccncc2)C[C@H](n2cnc3c(NCc4ccncc4)ncnc32)O1,0,0,0,0,0,0
COC(=O)c1c(Cl)c2n3ccccc3c(C)c(-c3ccccc3)c-2c1C(=O)OC,?,0,0,?,0,23µM
Cc1cc(C)nc(Sc2ccc(/C=C(\C#N)C(N)=O)o2)n1,0,0,0,0,0,0
CCCCN(CC)Cc1ccc(CNC(=O)Nc2ccc(OCC)cc2)o1,?,0,0,0,0,?
O=Cc1c(-c2cc(Cl)c(Cl)cc2Cl)[nH]c2ccccc12,-,-,-,0,-,-
CCN(C[C@H]1N[C@@](CC)(C(=O)OC)[C@H]2C(=O)N(Cc3ccccc3)C(=O)[C@@H]12)C(=O)Nc1ccc(C(F)(F)F)cc1,0,-108,0,0,0,6.5µM
CC1=C(c2ccccc2)C(=S)NC(C)(C)C1,0,0,0,?,33µM,0
COCCn1ccc2c(OCC(=O)Nc3cc(OC)ccc3OC)cccc2c1=O,?,0,0,0,0,15µM
COc1ccccc1-c1noc(-c2ccc(NCc3ccco3)c([N+](=O)[O-])c2)n1,12µM,-,-,0,-,12µM
C/C(Cl)=C\C[N+](C)(C)CC(=O)OCCc1ccccc1,0,0,0,?,0,0
CC(C)c1ccc(C(=O)Nc2ccc(N3CCOCC3)cc2)cc1,18µM,0,?,?,?,21µM
Cc1cc(NCCCN2CCOCC2)n2c(nc3ccccc32)c1C#N,0,0,0,0,0,0
CCC1(OC(=O)CN(C)C)C(=O)OCc2c1cc1n(c2=O)Cc2cc3c(N)cccc3nc2-1 (stereo not given),0.16µM,-97,7.3µM,-,7.3µM,0.18µM
O=C(c1cc(S(=O)(=O)N2CCCCC2)ccc1Cl)N1CCOCC1,0,0,0,0,0,0
COc1ccc(-c2csc(N(CCCN(C)C)C(=O)c3ccc(Br)cc3)n2)cc1,21µM,-76,21µM,0,21µM,21µM
Cc1ccc(-n2cc(-c3ccccc3)c3c(NN4CCOCC4)ncnc32)cc1,21µM,0,0,0,0,23µM
COc1ccccc1CCC(=O)NNC(=O)c1cccs1,0,0,0,0,0,0
O=C(C1CCCCC1)N1CCN=C1SCc1cccnc1,0,0,0,0,0,0
COc1ncnc2sc(-c3ccccc3)cc12,0,0,0,0,0,0
O=C(Cc1cccs1)Nc1cccc(-c2nc3cc4ccccc4cc3[nH]2)c1,26µM,-97,23µM,?,?,13µM
CCc1ccc(CN(Cc2cn[nH]c2-c2ccc(OC)cc2)C(=O)Nc2ccc(Br)cc2)cc1,23µM,-,-,0,-,18µM
COc1ccc(CC(=O)Nc2ccc(-c3cn4cccc(C)c4n3)cc2)cc1OC,?,0,0,0,0,23µM
CCOC(=O)c1cccc(NC(=O)O[C@@H]2CO[C@H]3[C@@H]2OC[C@@H]3n2nnnc2SC2CCCC2)c1,-,-,-,0,-,-
COc1cc(C(=O)NC2CCCC2)c(Br)c(OC)c1OC,0,0,0,0,0,0
SMILES,TDP1 cell CPT,IL1B secr inh,HT1080-NT tox,12-LOX inh,HT1080 IDH1KD tx,TDP1 cell noCPT
CCc1ccc2nc(N(CCCN(C)C)C(=O)c3ccc(S(=O)(=O)N4CCc5ccccc5C4)cc3)sc2c1,5.2µM,-84,?,0,13µM,5.2µM
COc1ccc(CN2CC[C@H](c3nc4ccc(OC)cc4[nH]3)C2)cc1,-,-,-,0,-,-
CCN(CC(=O)NC1CCS(=O)(=O)C1)C(=O)c1cc(-c2ccc(C)cc2)nc2ccccc12 (stereo not given),-,-,-,0,-,-
Cc1ccccc1CCN1CCC(CN(C(=O)c2ccoc2C)C2CCCC2)CC1,-,-,-,0,-,-
CN(C)c1ccc(Cn2ccc3ccccc32)cc1,0,-,-,-,-,22µM
CCOC(=O)N1CCN(C2=C(NS(=O)(=O)c3ccccc3)C(=O)c3ccccc3C2=O)CC1,13µM,0,?,0,0,?
Cc1cc(C)c(/C=C/c2onc(C)c2S(=O)(=O)N2CCC(C(=O)NCC(C)c3ccccc3)CC2)c(C)c1 (stereo not given),23.1µM,-,-,0,-,14.6µM
Cc1ccc(C)c(C(=O)NC2CCN(c3cc(-c4ccc(F)cc4)[nH]n3)C2)c1 (stereo not given),-,-,-,0,-,-
CCOC(=O)c1cnn(-c2cc(C)nc3c(-c4ccc(Cl)cc4)c(C(F)(F)F)nn23)c1N,-,-,-,0,-,-
COc1cccc(C=O)c1OCCCOc1cccc2cccnc12,?,0,?,0,?,21µM
CCOc1ccc(Cn2c(CNS(=O)(=O)c3ccc(Cl)s3)nc3cccnc32)cc1,18.4µM,-,-,0,-,?
COc1cc(OC)c(NC(=S)Nc2cccc(C)c2)cc1Cl,0,0,0,?,0,9.2µM
Cc1cccc(CSc2ncnc3c2cnn3Cc2ccccc2)c1,0,0,0,0,0,?
CC(=O)/C=C\C1[C@]2(C)CCCC(C)(C)C2CC[C@@]1(C)O (stereo not given in full),0,-,-,-,-,0
Cc1ccc(NC(=O)Cn2cc(C(=O)C3CC3)c3ccccc32)cc1,0,0,0,0,0,0
Cc1ccccc1-n1c(SCC(=O)Nc2ccc(Cl)cc2Cl)nc(O)cc1=O,0,-,-,6.3µM,-,0
CSc1ncnc2c1ncn2CCCNCC1CCCO1 (stereo not given),0,0,0,0,0,0
COc1cccc(/C=N/NC(=O)CSc2ccccc2C)c1OC,0,0,0,0,0,0
Cc1ccc(CNC(=O)C(=O)NCCC2CCCCN2S(=O)(=O)c2ccc(C)cc2)cc1 (stereo not given),23µM,0,0,0,0,?
CCOC(=O)C1=C(C)n2c(s/c(=C3\C(=O)Nc4ccccc43)c2=O)=NC1c1ccc(OC)cc1 (stereo not given),?,0,0,0,0,21µM
Cc1ccc(-c2noc(CCC(=O)N(C)c3ccccc3C)n2)cc1,?,0,0,0,0,15µM
